Source: the supplement of paper PMC10849652
The full data set covers some 8,800 targets. This sample favours those with a hit. About 0.5% of all pairs of compound and target were hits. Unmarked numbers belong to inactive results.

Legend:
Test in all cases: log2 fold change, soluble protein after heating vs DMSO (PISA); higher = thermal stabilisation; K562 lysate, 10 uM; active = over 0.2 and 3.5 SD of the protein, either way, in both replicates (recomputed)
erlotinib = compound: C#Cc1cccc(Nc2ncnc3cc(OCCOC)c(OCCOC)cc23)c1 [erlotinib]
Summary of the method: (§1)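 Soluble protein was defined as the supernatant remaining after 21,000xg for 90 min, following pooling of heated aliquots and adjustment to 0.5% NP-40 at 4°C. Before that, crude K562 extract at 1 mg/mL protein in PBS pH 7.4 with 1 mM MgCl2 was treated with 10 μM compound for 30 min and heated for 3 min across 48°C-58°C. Quantification used TMTpro 16plex LC-MS/MS with channel sums equalised, and values are log-two fold changes in thermal stability relative to solvent controls from duplicates.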

[1] = compound: C/C(=N\NC(=O)C1=CC(=CC=C1)S(=O)(=O)N2CCOCC2)/C3=C(C=CC(=C3)Cl)O
Summary of the method: as §1

[2] = compound: C1=CC(=CC=C1C2=NC3=C(N2)C=C(C=C3)C(=O)N)OC4=CC=C(C=C4)Cl
Summary of the method: as §1

[3] = compound: C1=CC2=C(C=CC(=C2)/C=C\3/C(=O)NC(=NCC4=CC=CS4)S3)N=C1
Summary of the method: as §1

[4] = compound: C1=CC2=NC=CN=C2C=C1/C=C/3\C(=O)NC(=O)S3
Summary of the method: as §1

[5] = compound: C1=CC=C(C=C1)C2=NC(=C(N2)C3=CC=NC=C3)C4=CC(=C(C=C4)Cl)O
Summary of the method: as §1

[6] = compound: C1=CC=C2C(=C1)C3=NNC4=CC=CC(=C43)C2=O
Summary of the method: as §1

[7] = compound: C1CCN(C1)C(=O)NC2=CC=CC(=C2)NC3=NC=C(C(=N3)NCCC4=CN=CN4)Br
Summary of the method: as §1

[8] = compound: C1CN(CCC1(CC2=CC=C(C=C2)Cl)N)C3=NC=NC4=C3C=CN4
Summary of the method: as §1

IRAK-1-4 Inhibitor I = compound: C1COCCN1CCN2C3=CC=CC=C3N=C2NC(=O)C4=CC(=CC=C4)[N+](=O)[O-] [IRAK-1-4 Inhibitor I]
Summary of the method: as §1

Sequence of UniProt Q99963 (Q99963 whole entry, looked up): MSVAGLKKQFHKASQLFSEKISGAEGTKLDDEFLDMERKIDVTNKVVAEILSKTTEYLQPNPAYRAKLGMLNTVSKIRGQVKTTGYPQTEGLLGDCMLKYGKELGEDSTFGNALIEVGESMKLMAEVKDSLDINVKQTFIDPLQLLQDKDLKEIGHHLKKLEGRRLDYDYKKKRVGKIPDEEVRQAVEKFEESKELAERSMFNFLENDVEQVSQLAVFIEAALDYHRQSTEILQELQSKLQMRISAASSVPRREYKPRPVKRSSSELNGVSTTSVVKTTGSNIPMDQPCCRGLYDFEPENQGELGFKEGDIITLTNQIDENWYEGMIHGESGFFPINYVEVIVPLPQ
Sequence of UniProt P35711 (P35711 whole entry, looked up): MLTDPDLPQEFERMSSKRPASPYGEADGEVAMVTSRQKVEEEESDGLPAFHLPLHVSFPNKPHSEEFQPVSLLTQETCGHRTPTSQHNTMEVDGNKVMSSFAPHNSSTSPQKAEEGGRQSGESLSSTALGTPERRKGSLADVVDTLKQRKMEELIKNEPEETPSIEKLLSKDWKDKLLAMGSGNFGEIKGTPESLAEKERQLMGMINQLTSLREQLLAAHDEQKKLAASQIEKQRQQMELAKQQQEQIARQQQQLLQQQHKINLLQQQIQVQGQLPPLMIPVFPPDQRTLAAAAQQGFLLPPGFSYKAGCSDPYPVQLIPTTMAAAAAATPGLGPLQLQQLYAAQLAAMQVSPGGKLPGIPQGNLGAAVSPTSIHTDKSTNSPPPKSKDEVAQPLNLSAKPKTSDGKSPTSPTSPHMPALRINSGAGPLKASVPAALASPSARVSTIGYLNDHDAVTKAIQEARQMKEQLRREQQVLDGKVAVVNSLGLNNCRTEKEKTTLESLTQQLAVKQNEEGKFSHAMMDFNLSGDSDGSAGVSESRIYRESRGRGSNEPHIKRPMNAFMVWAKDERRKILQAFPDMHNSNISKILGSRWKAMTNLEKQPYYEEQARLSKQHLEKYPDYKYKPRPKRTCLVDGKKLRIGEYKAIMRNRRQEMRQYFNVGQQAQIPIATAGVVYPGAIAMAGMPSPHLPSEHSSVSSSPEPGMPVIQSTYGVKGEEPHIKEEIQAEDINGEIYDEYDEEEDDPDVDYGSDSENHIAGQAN
Sequence of UniProt O95347 (O95347 whole entry, looked up): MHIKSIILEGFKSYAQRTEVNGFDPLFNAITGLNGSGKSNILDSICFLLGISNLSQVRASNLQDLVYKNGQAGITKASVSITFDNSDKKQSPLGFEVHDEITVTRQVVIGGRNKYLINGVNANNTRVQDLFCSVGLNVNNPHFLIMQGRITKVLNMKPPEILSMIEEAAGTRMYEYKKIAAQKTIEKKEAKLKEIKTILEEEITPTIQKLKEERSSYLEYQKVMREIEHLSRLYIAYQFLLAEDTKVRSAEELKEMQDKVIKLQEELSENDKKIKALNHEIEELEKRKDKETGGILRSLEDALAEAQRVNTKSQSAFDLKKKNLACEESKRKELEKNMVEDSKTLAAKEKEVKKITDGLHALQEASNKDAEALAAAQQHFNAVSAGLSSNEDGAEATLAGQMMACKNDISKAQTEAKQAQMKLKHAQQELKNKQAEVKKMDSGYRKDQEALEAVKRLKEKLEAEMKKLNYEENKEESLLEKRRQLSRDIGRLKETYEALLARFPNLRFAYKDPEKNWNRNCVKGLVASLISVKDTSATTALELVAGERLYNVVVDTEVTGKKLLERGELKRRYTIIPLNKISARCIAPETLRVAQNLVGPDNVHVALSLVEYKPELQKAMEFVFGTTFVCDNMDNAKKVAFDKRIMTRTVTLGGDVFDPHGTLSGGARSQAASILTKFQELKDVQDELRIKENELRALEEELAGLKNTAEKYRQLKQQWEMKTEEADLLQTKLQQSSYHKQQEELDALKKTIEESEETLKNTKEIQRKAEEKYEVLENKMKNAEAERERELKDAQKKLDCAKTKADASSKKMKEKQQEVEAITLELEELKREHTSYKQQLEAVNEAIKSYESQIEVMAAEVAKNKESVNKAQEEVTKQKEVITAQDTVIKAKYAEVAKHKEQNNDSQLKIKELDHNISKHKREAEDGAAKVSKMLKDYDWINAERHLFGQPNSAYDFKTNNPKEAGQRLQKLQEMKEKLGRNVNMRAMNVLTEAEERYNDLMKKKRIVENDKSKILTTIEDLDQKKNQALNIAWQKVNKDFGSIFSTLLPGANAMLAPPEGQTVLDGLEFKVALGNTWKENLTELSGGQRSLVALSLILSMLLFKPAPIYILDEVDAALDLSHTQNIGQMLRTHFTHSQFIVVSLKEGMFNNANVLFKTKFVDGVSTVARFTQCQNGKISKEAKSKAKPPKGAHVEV
Sequence of UniProt Q8NB90 (Q8NB90 whole entry, looked up): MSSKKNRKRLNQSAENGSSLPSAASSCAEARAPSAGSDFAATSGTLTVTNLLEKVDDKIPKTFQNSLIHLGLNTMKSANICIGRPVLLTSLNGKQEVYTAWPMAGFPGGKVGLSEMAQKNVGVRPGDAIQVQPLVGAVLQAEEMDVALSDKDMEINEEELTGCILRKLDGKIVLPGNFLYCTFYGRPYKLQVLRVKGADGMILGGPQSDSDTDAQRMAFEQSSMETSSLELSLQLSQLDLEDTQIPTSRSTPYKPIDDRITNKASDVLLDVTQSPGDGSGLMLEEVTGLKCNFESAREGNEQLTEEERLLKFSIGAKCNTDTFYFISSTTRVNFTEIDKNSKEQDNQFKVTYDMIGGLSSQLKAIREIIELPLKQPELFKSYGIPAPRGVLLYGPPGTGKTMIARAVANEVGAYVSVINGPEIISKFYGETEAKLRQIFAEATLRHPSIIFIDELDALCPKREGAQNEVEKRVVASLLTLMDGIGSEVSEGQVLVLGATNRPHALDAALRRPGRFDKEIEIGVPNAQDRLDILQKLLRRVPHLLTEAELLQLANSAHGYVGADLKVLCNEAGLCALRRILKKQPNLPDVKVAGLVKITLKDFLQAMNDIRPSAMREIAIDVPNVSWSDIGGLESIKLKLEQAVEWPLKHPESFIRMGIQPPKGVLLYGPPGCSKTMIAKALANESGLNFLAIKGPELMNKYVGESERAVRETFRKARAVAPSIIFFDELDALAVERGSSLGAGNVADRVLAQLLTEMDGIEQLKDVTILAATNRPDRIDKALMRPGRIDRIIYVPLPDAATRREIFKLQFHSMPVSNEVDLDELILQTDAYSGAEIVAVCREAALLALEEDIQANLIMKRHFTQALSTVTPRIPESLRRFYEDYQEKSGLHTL
Sequence of UniProt Q9H2V7 (Q9H2V7 whole entry, looked up): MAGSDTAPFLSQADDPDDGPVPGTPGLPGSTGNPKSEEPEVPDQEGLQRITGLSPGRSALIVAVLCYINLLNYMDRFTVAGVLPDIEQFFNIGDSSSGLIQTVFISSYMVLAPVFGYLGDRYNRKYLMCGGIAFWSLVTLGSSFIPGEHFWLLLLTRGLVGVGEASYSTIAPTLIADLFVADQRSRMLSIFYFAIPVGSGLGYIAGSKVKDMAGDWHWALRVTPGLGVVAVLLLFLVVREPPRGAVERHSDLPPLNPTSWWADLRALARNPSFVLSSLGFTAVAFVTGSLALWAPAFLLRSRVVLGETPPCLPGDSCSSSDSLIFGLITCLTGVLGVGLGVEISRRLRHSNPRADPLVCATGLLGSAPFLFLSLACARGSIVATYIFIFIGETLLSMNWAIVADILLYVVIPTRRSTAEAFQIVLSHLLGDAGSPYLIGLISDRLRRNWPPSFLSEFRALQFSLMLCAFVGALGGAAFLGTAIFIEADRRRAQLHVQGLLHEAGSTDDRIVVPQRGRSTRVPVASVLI
Sequence of UniProt Q9UPR3 (Q9UPR3 whole entry, looked up): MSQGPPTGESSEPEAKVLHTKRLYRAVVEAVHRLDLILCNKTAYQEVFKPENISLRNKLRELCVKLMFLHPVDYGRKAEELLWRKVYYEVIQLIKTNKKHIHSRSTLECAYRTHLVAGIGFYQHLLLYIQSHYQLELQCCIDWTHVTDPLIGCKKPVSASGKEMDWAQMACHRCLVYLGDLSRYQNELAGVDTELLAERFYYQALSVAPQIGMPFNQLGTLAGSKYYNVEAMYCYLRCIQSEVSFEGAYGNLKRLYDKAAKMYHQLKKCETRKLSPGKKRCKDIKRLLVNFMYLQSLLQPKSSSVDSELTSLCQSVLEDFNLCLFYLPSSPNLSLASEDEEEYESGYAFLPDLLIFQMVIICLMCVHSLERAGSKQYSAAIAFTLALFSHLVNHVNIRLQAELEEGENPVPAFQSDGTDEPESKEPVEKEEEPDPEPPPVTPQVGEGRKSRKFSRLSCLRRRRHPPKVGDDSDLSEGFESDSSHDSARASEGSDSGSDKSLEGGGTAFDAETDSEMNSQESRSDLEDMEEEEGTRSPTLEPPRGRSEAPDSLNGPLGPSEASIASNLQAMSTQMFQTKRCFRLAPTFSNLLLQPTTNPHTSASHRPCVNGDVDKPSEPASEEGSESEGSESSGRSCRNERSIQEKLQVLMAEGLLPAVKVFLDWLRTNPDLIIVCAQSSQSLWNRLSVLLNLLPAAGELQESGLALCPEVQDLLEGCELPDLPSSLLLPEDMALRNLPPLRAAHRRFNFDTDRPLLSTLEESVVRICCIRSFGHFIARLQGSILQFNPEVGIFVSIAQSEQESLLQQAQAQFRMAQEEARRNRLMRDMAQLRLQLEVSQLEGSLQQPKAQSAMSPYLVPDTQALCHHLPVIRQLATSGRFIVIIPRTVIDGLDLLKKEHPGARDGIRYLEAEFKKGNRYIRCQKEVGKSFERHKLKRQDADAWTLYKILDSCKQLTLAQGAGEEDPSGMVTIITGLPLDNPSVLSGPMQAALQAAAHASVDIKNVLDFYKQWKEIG
Sequence of UniProt Q9HBM1 (Q9HBM1 whole entry, looked up): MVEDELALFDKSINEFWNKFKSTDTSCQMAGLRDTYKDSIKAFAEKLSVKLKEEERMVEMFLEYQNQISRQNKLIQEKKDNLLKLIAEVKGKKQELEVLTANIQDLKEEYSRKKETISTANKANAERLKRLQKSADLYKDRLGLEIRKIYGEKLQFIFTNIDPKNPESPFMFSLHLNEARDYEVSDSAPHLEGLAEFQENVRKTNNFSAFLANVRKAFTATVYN
Sequence of UniProt Q8NHG7 (Q8NHG7 whole entry, looked up): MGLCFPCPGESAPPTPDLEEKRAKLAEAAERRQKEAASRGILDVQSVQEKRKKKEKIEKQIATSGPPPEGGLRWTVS

| Target | log2 fold change (erlotinib) | log2 fold change [1] | log2 fold change [2] | log2 fold change [3] | log2 fold change [4] | log2 fold change [5] | log2 fold change [6] | log2 fold change [7] | log2 fold change [8] | log2 fold change (IRAK-1-4 Inhibitor I) |
| --- | --- | --- | --- | --- | --- | --- | --- | --- | --- | --- |
| STK39 (UniProt Q9UEW8) | 0.006 | 0.08 | -0.001 | -0.014 | -0.03 | 0 | -0.133 | -0.004 | -0.013 | -0.003 |
| SPC25 (UniProt Q9HBM1) | 0.021 | -0.065 | -0.006 | 0.059 | -0.034 | 0.021 | -0.006 | -0.039 | 0.018 | 0.027 |
| SNX6, A0A0A0MRI2 | 0.012 | 0.056 | -0.029 | 0.04 | -0.028 | 0.013 | -0.073 | 0.024 | -0.047 | -0.013 |
| SMAD2 (UniProt Q15796) | 0.14 | 0.062 | -0.018 | 0.03 | 0.002 | 0.074 | -0.003 | 0.004 | 0.035 | -0.03 |
| SMYD3 (UniProt Q9H7B4) | 0.094 | 0.104 | 0.009 | -0.036 | 0.064 | -0.021 | -0.036 | -0.022 | -0.038 | 0.001 |
| SPHK1 isoform 2 (UniProt Q9NYA1) | -0.055 | -0.462 | -0.059 | 0.038 | 0.034 | -0.097 | -0.066 | 0.016 | 0.038 | 0.018 |
| STUB1 (UniProt Q9UNE7) | 0.05 | 0.024 | -0.034 | -0.022 | 0.009 | 0.003 | -0.033 | 0.013 | 0.006 | -0.018 |
| SLC26A6 (UniProt Q9BXS9) | -0.04 | -0.117 | 0.024 | -0.018 | -0.044 | 0.032 | -0.114 | -0.13 | 0.087 | -0.062 |
| SSBP3 (UniProt Q9BWW4) | 0.038 | -0.09 | 0.004 | 0.026 | 0.129 | -0.048 | 0.018 | -0.054 | 0.013 | 0.041 |
| SPPL2A (UniProt Q8TCT8) | 0.005 | -0.007 | 0.118 | -0.104 | -0.011 | -0.07 | -0.141 | -0.082 | -0.644 (active) | 0.014 |
| SVIP (UniProt Q8NHG7) | 0.037 | 0.013 | -0.004 | -0.007 | 0.001 | 0.041 | -0.012 | 0.107 | 0.057 | 0.001 |
| STK3 isoform 2 (UniProt Q13188) | -0.009 | -0.1 | 0.012 | -0.07 | -0.001 | 0.016 | 0.181 | 0.157 | 0.031 | -0.005 |
| SLC25A38 (UniProt Q96DW6) | -0.077 | -0.117 | -0.024 | -0.049 | -0.086 | -0.114 | -0.092 | -0.023 | -0.07 | -0.052 |
| SULT1A1 (UniProt P50225) | -0.045 | 0.08 | -0.014 | 0.069 | 0.048 | -0.011 | -0.061 | -0.026 | 0.018 | -0.04 |
| STAT2 (UniProt P52630) | -0.009 | 0.033 | -0.102 | -0.01 | 0.034 | 0.003 | -0.032 | 0.002 | 0.018 | -0.018 |
| SPNS1 (UniProt Q9H2V7) | 0.015 | -0.043 | -0.02 | 0.043 | -0.031 | 0.029 | -0.063 | 0 | 0.044 | 0.032 |
| SMC2 (UniProt O95347) | -0.001 | -0.011 | -0.011 | 0.001 | 0.012 | 0.013 | -0.036 | 0.003 | -0.008 | -0.019 |
| STOML2 (UniProt Q9UJZ1) | -0.021 | 0.018 | 0.04 | -0.049 | 0.037 | 0.012 | -0.063 | 0.023 | 0.027 | 0.036 |
| SPATA5 (UniProt Q8NB90) | 0.04 | 0.025 | -0.006 | 0.025 | -0.042 | 0.042 | 0.015 | 0.017 | 0.017 | 0.016 |
| STK24 (UniProt B4DR80) | 0.019 | 0.02 | 0.018 | -0.04 | -0.003 | -0.004 | 0.198 | 0.045 | 0.013 | -0.007 |
| SSX5 isoform 2 (UniProt O60225) | -0.302 | 0.12 | -0.142 | 0.195 | -0.125 | 0.043 | -0.027 | 0.23 | -0.219 | 0.007 |
| SLC30A9 (UniProt Q6PML9) | -0.023 | 0.039 | -0.17 | -0.079 | 0.017 | -0.012 | -0.023 | -0.056 | 0.1 | -0.005 |
| SMG6 (UniProt Q86US8) | -0.038 | 0.026 | 0.012 | 0.009 | 0.021 | 0 | -0.092 | -0.04 | -0.005 | 0.026 |
| SLC16A1 (UniProt P53985) | -0.007 | -0.038 | 0.036 | 0.029 | -0.018 | 0.034 | 0.034 | -0.024 | 0.004 | 0.032 |
| SLC25A17 (UniProt O43808) | 0.035 | 0.057 | 0.061 | 0.014 | -0.015 | 0.012 | -0.021 | 0.012 | 0.03 | 0.056 |
| STK25 (UniProt O00506) | 0.037 | -0.04 | -0.038 | 0.021 | 0.012 | 0.031 | 0.317 (active) | 0.052 | -0.022 | -0.001 |
| SH3GL3 isoform 3 (UniProt Q99963) | -0.023 | -0.014 | -0.002 | -0.054 | -0.053 | -0.108 | -0.133 | 0.054 | -0.06 | -0.124 |
| SOX5 (UniProt P35711) | -0.169 | 0.08 | 0.025 | 0.38 (active) | 0.131 | 0.059 | -0.239 | 0.028 | 0.154 | 0.044 |
| SRRT (UniProt Q9BXP5) | 0.039 | 0.023 | -0.005 | 0.041 | 0.004 | 0.022 | -0.03 | -0.005 | -0.011 | 0.004 |
| SMG5 (UniProt Q9UPR3) | -0.037 | -0.038 | 0.028 | -0.008 | -0.012 | -0.074 | -0.035 | -0.004 | -0.043 | 0.007 |
